Test results as given in PubChem BioAssay (NCI).
Compounds without any hit were thinned out: in the full panel of roughly 83,000, 20% have a hit.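 Plates (96-well) were seeded with cells, treated with compound at one concentration, and incubated for 48 hours before percent growth was determined.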 Unmarked numbers belong to inactive results. Activity calls are given as the source filed them. The calls were made as follows: active = growth percent below 10; inactive = the rest.

How the values were obtained:
Assay in all cases: NCI-60 one-dose screen, 48 h (100 = growth as untreated, 0 = no growth, -100 = all killed)
Conditions in all cases: 10 µM
SK-MEL-2 melanoma = test system: SK-MEL-2 melanoma
EKVX NSCLC = test system: EKVX NSCLC
SN12C renal = test system: SN12C renal
UO-31 renal = test system: UO-31 renal
TK-10 renal = test system: TK-10 renal
ACHN renal = test system: ACHN renal
CAKI-1 renal = test system: CAKI-1 renal
A498 renal = test system: A498 renal
CCRF-CEM leukemia = test system: CCRF-CEM leukemia

| SMILES | growth (SK-MEL-2 melanoma) | growth (EKVX NSCLC) | growth (SN12C renal) | growth (UO-31 renal) | growth (TK-10 renal) | growth (ACHN renal) | growth (CAKI-1 renal) | growth (A498 renal) | growth (CCRF-CEM leukemia) |
| --- | --- | --- | --- | --- | --- | --- | --- | --- | --- |
| COc1ccc(-c2nc(S(=O)(=O)c3ccc(C)cc3)c(S(=O)(=O)CC(=O)N(C)Cc3ccccc3)o2)cc1 | 51.1% | 84.6% | 47.4% | 34.8% | 56% | 6.56% (active) | 42.9% | 132% | -35.9% (active) |
| CC(=O)Nc1nc(-c2ccc(N3CCN(C)CC3)c(NS(=O)(=O)c3cccc4c(N(C)C)cccc34)c2)cs1 | 65.3% | 69.9% | 75.6% | 60% | 84.3% | 60.7% | 66.5% | 117% | 8.38% (active) |
| CCOC(=O)C1=C(N)N(c2ccc(Cl)cc2)C2=C(C(=O)CC(C)(C)C2)C1c1ccc(N2CCOCC2)cc1 (stereo not drawn) | 96.2% | 74.6% | 97.7% | 85.3% | 98% | 112% | 86.7% | 119% | 100% |
| Cc1cc2c(c(O)c1Br)-c1ncoc1C(=O)[C@]1(C)CC[C@H](C(C)C)[C@H]21 | 4.52% (active) | 46.7% | 54.5% | 50.3% | 68.8% | 52.2% | 55.4% | 104% | 14.2% |
| Cc1ccc(NC(=O)c2ccc(-n3c(=O)[nH]c4ccccc4c3=O)cc2)cc1 | 97.8% | 84.8% | 69.4% | -16.8% (active) | 96.3% | 68.3% | 88.4% | 107% | 60.7% |
| O=C(Nc1ccccc1)Nc1nc2ccccc2s1 | 92.9% | 64.1% | 88.9% | 57.5% | 95.4% | 82.2% | 76.7% | 129% | 67.5% |
| COc1cccc(-c2nn(-c3ccccc3)cc2-c2ccnc(NCCCNC(=O)Nc3ccc(F)cc3)c2)c1 | -40.6% (active) | 20.7% | 23.6% | 17.7% | 49.8% | 20.6% | 19.2% | 58% | -26.7% (active) |
| O=C1CCC(N2Cc3c(C#CCCCNC(=O)c4ccc(NC(=O)[C@@H]5NC6(CCCCC6)[C@@]6(C(=O)Nc7cc(Cl)ccc76)[C@H]5c5cccc(Cl)c5F)cc4)cccc3C2=O)C(=O)N1 (stereo partly drawn) | 76.4% | 51.6% | 74.3% | 30.3% | 79.8% | 26.2% | 36.1% | 94.9% | 47.9% |
| CCN(CC)CCOc1ccc(C(=C(C)c2ccccc2)c2ccc(OCCN(CC)CC)cc2)cc1 | -75.8% (active) | 35.3% | 56.9% | -41.6% (active) | -9.31% (active) | -13.3% (active) | 8.81% (active) | 78.5% | -27.2% (active) |
| CN1CCN(c2ccc(Nc3nc(N4CCN(S(=O)(=O)c5ccc(Cl)cc5)CC4)c4sccc4n3)cc2)CC1 | 79.4% | 62.1% | 91.9% | 64.2% | 85.9% | -64.4% (active) | 7.7% (active) | 125% | 1.87% (active) |
| CCCCCc1ccc(S(=O)(=O)Nc2cc(-c3csc(N(C)C(C)=O)n3)ccc2N2CCN(C)CC2)cc1 | 24.2% | 65.4% | 14.1% | 33.1% | 47.3% | 13.7% | 38.9% | 104% | -27.5% (active) |
| O=S(=O)(c1ccc(Cl)cc1)c1nc(-c2ccccc2)oc1S(=O)(=O)c1ccc(Cl)cc1 | 96.7% | 92.1% | 89.5% | 64.4% | 97.8% | 91.9% | 85.8% | 122% | -28.1% (active) |
| Cc1ccc(-c2nc3ccc(C(=O)N=Nc4c(O)[nH]c5ccc(Cl)cc45)cc3[nH]2)cc1 | 57.3% | 37.9% | 23% | 72.4% | 65.6% | 55.1% | 58% | 119% | -31.7% (active) |
| CC1(C)CC[C@]2(C(=O)Nc3ccccc3)CC[C@]3(C)C(=CC[C@@H]4[C@@]5(C)CC[C@H](N)C(C)(C)[C@@H]5CC[C@]43C)[C@H]2C1 | 107% | 90.5% | 87.7% | 71.5% | 107% | 90.3% | 79.9% | 131% | 32.6% |
| CC1(C)CC[C@]2(C(=O)N3CCOCC3)CC[C@]3(C)C(=CC[C@@H]4[C@@]5(C)CC[C@H](NCO)C(C)(C)[C@@H]5CC[C@]43C)[C@H]2C1 | -82% (active) | -87.8% (active) | -91% (active) | -100% (active) | -82% (active) | -100% (active) | -96.2% (active) | -91.5% (active) | -33.8% (active) |
| O=C(CS(=O)(=O)c1oc(-c2ccc(Cl)cc2)nc1S(=O)(=O)c1ccc(Cl)cc1)N1CCOCC1 | 83.9% | 83.5% | 55.3% | -19.9% (active) | 16.5% | -98.2% (active) | 30.9% | 134% | -34.6% (active) |
| c1ccc(C(=C(c2ccc(OCCN3CCCCC3)cc2)c2ccc(OCCN3CCCCC3)cc2)C2CCCC2)cc1 | -90.2% (active) | 21.4% | -8.67% (active) | 89.5% | 16.6% | 80.3% | 76.1% | 102% | -60.4% (active) |
| CC[C@@]1(O)C(=O)OCc2c1cc1n(c2=O)Cc2c-1nc1cc(F)c(C)c3c1c2[C@@H](N)CC3 | -29.2% (active) | 15.4% | 1.83% (active) | -82.4% (active) | 6.02% (active) | -57.8% (active) | -22.9% (active) | -89.6% (active) | 13.4% |
| Cc1ccc(S(=O)(=O)c2nc(-c3ccccc3)oc2S(=O)(=O)CC(=O)N2CCCC2)cc1 | -50.6% (active) | 5.22% (active) | -85% (active) | -100% (active) | -99.7% (active) | -100% (active) | -100% (active) | 90.1% | -64.4% (active) |
| CCCCCc1ccc(S(=O)(=O)N(C(C)=O)c2cc(-c3csc(N(C)C(C)=O)n3)ccc2N2CCN(C)CC2)cc1 | 35.1% | 62.7% | 21.2% | 41.8% | 76.7% | 30.1% | 31.8% | 123% | -7.22% (active) |
| O=C(Nc1ccc(OCC(=O)c2ccccc2)cc1)Nc1ccc(Cl)c(C(F)(F)F)c1 | -53.7% (active) | 17.2% | 24.9% | 17.6% | 49.2% | 18.1% | 20.2% | 17.1% | 9.86% (active) |
| CN1CCN(c2ccc(Nc3nc(NCCCNC(=O)c4ccc(Cl)cc4)c4sccc4n3)cc2)CC1 | 113% | 88.3% | 74.5% | 67.3% | 115% | 73.1% | 79.9% | 136% | 34.8% |
| CCN1CCN(c2ccc(NC(=O)Nc3ccc4c(c3F)CCN4c3ccnc(C(=O)NC)c3)cc2C(F)(F)F)CC1 | 99.6% | -76.9% (active) | 104% | 85.3% | 118% | 54.9% | -87.9% (active) | 142% | -42.3% (active) |
| COC1CC(Cn2cc(COc3ccc4ccc(=O)oc4c3)nn2)C(OCc2ccccc2)C(OCc2ccccc2)C1OCc1ccccc1 (stereo not drawn) | 114% | 90.7% | 106% | 71.7% | 110% | 105% | 84% | 116% | 87% |
| Cc1ccc(NC(=O)NCn2c(=O)[nH]c3ccccc3c2=O)cc1 | 93.1% | 87.6% | 68.6% | 44.5% | 72.5% | 35% | 61.4% | 90.4% | 97.5% |
| O=C(Cn1cc(CSc2nnc3oc4ccccc4n23)nn1)Nc1ccc(Br)cc1 | 71.5% | 78.5% | 61.5% | 74.2% | 85.8% | 75.2% | 71.2% | 119% | 97.9% |
| Cc1ccc(-c2nc3ccc(C(=O)N=Nc4c(O)[nH]c5ccc([N+](=O)[O-])cc45)cc3[nH]2)cc1 | 101% | 101% | 48.8% | 81.7% | 107% | 97% | 95.9% | 116% | 61.2% |
